Here are results for 40 compounds from PubChem BioAssay (NCATS).

Inconclusive results are not listed. Values without a mark were called inactive. Active and inactive are the calls of the source. Calls follow the shape of the dose curve; as a rule, active = well fitted cell-killing curve with a large enough effect; inconclusive = small, poorly fitted or top-dose-only effect; inactive = no such curve, though single readings can be large or run the other way. Residues, ends and D or L forms follow the SMILES beside them. *: point of attachment. Cbz = O=C(OCc1ccccc1)*
% is scaled to controls: 0 for no effect and ±100 for the full control effect; potency is read from the fitted curve at half-maximal effect.

The assay can be described thus: qHTS of pediatric cancer cell lines to identify multiple opportunities for drug repurposing: Primary screen for A673 cells (AID 1347092). Also: nearly all actives have a fitted effect of over 45% in size. Particulars: A673 Ewing sarcoma viability, CellTiter-Glo ATP luminescence, 48 h; series mostly up to 46 µM; activity change, negative = cytotoxic: at the top concentration. An excerpt: Drug repurposing or repositioning has been offered as a strategy for drug development in oncology programs. This approach has special potential for childhood cancers and other rare or orphan diseases, where the expected return on new drug development has been a disincentive to pharmaceuticals. […] In this project we exploit the poly-pharmacology of drugs to discover new indications via phenotypic screening of a panel of 19 well-characterized cell lines derived from solid tumors seen in children and adolescents. The goal is to identify approved drugs with previously unrecognized anticancer properties that has the potential to reveal new mechanisms and biological processes involved in carcinogenesis or drug resistance. We employed a titration-based paradigm (quantitative high-throughput screening or qHTS), where all compounds were tested at multiple concentrations for their effect on cell viability. Concentration-response curves (CRCs) were derived directly from the primary screen, and both potency and efficacy values were used to identify compounds with robust bioactivity profiles. We screened the NIH Chemical Genomics Center (NCGC) Pharmaceutical Collection (NPC) and Mechanism Interrogation Plate (MIPE) small molecule collections of approved and investigational compounds against these cell lines; and measured metabolically active cells after 48 hours of compound treatment as a proxy for cell viability. […] Assay Submitter: Nathalia J. Martinez, National Center for Advancing Translational Sciences, National Institutes of Health, Rockville, MD, USA; email: natalia.martinez@nih.gov. Shen, M et al. Quantitative high-throughput phenotypic screening of pediatric cancer cell lines identifies multiple opportunities for drug repurposing. Oncotarget 2017 Dec 19;9(4):4758-4772. PMID 29435139.
The cells were obtained from University of North Carolina (UNC), Pediatric Preclinical Testing Program (PPT), and Coriell Institute (CI). qHTS cell viability assay: Cells were assayed in growth media at a density of 500-1,000 cells/well. Five microliters of cells were dispensed into 1,536-well, white, solid-bottom, TC-treated plates (Greiner Bio One) using a multidrop dispenser and incubated at 37 degrees C, 5% CO2, under a humidified atmosphere for 5 hours. Twenty-three nanoliters of compounds and controls (neutral control DMSO or positive control bortezomib at final concentration of 2.3 uM) were subsequently transferred by Kalypsys pintool. For primary screens, the MIPE collection was tested at 11-point dilutions (final concentrations range from 0.78 nM to 46 µM) and the NPC collection at 8-point dilutions (final concentrations range from 0.59 nM to 46 µM). Compounds tested in follow-up screens were assayed at 11-point dilutions. Cells were incubated for 48 hours, followed by addition of 3 uL of CellTiter-Glo (Promega). After a 15min incubation at room temperature, samples were analyzed for luminescence intensity using a ViewLux High-throughput CCD imager equipped with clear filters.
On the technique in general: In qHTS, concentration-response curves come from the screen itself.
As to `C[C@@H]1CC[C@@]2(OC1)OC1CC3C4CC=C5CC(O)CCC5(C)C4CCC3(C)C1[C@@H]2C` (stereo not given in full), the “activity change, negative = cytotoxic” value is 6.75%.
Regarding `O=c1c(O)c(-c2ccc(O)c(O)c2)oc2cc(O)ccc12`, the Potency is 29.6 µM (active).
For the compound `c1coc(CNc2ncnc3nc[nH]c23)c1`, the “activity change, negative = cytotoxic” value is -5.04%.
As to `CCOc1cc2ncc(C#N)c(Nc3ccc(OCc4ccccn4)c(Cl)c3)c2cc1NC(=O)C=CCN(C)C`, the Potency was 0.0743 µM (active).
Regarding `CC(C)C[C@@H](C=O)NC(=O)[C@H](CC(C)C)NC(=O)[C@H](CC(C)C)NC(=O)OCc1ccccc1` (Cbz-Leu-Leu-Leu-aldehyde), the Potency was 0.235 µM (active).
Consider `COc1ccc(CCC(=O)c2c(O)cc(O[C@@H]3O[C@H](CO)[C@@H](O)[C@H](O)[C@@H]3O[C@@H]3O[C@@H](C)[C@H](O)[C@@H](O)[C@@H]3O)cc2O)cc1O`, for which the Potency was 9.35 µM (active).
Regarding `Cc1ccccc1C(=O)Nc1ccc(C(=O)N2CCCC(O)c3cc(Cl)ccc32)c(C)c1` (stereo not given), the “activity change, negative = cytotoxic” value was -15%.
`O=C(C=Cc1ccc(CN(CCO)CCc2c[nH]c3ccccc23)cc1)NO`: the Potency is 0.235 µM (active).
Regarding `O=C(O)C(=O)Nc1cccc(C2=NN=N[N]2)c1`, the “activity change, negative = cytotoxic” value was -5.84%.
As for `Cc1noc(-c2ccc(CSCCC(=O)O)cc2)c1NC(=O)OC(C)c1ccccc1Cl` (stereo not given), the “activity change, negative = cytotoxic” value was -3.27%.
For the compound `CC(C)OC(=O)[C@H](C)N[P@](=O)(OC[C@H]1O[C@@H](n2ccc(=O)[nH]c2=O)[C@](C)(F)[C@H]1O)Oc1ccccc1`, the “activity change, negative = cytotoxic” value was -27.2%.
`O=c1[nH]c(=O)n([C@H]2C[C@@H](O)[C@@H](CO)O2)cc1F`: the Potency was 1.87 µM (active).
In the case of `COC1=C(OC)C(=O)C(CC=C(C)CCC=C(C)CCC=C(C)CCC=C(C)CCC=C(C)CCC=C(C)CCC=C(C)CCC=C(C)CCC=C(C)CCC=C(C)C)=C(C)C1=O`, the “activity change, negative = cytotoxic” value was 8.29%.
On to `CN(C)CC(=O)N1CCC(c2ccc(NC(=O)c3ncc(C#N)[nH]3)c(C3=CCCCC3)c2)CC1`, for which the Potency was 18.7 µM (active).
Same read-out and setting: with `CCCCCCCCc1ccc(CCC(N)(CO)CO)cc1` the figure was 4.69 µM (active).
In the case of `CCNC(=O)c1cc2c(-c3cc(OCCN4CCCC4)c(Cl)cc3Cl)nc(N)nc2s1`, the Potency is 1.18 µM (active).
As for `CC(=O)O[C@H]1C[C@@H]2CC[C@H]3[C@H]4C[C@H]([N+]5(C)CCCCC5)[C@@H](OC(C)=O)[C@@]4(C)CC[C@@H]3[C@@]2(C)C[C@H]1[N+]1(C)CCCCC1`, the “activity change, negative = cytotoxic” value was -4.75%.
Regarding `CCC(C=C[C@@H]1OC(=O)C=C[C@H]1C)=C[C@H](C)CC=CC(C)=C[C@@H](C)C(=O)[C@@H](C)[C@H](O)[C@@H](C)CC(C)=CC(=O)O`, the Potency was 0.0247 µM (active).
Still for that read-out and setting: the result for `CN(CC(=O)N(Cc1ccc(C2CCCCC2)cc1)c1ccc(C(=O)O)c(O)c1)S(=O)(=O)c1c(F)c(F)c(F)c(F)c1F` reads 9.35 µM (active); that for `CC(C)N1[N]C(=C2C=c3cc(O)ccc3=N2)c2c(N)ncnc21`, 1.48 µM (active).
The same measure, in the same setting: with `O=C1NCCc2[nH]c(-c3ccncc3)cc21` the figure was 1.18 µM (active).
For `Nc1ccn(C[C@@H](CO)OCP(=O)(O)O)c(=O)n1`, the “activity change, negative = cytotoxic” value was 4.49% [at 16.1 µM].
As to `COC(=O)[C@@H]1CC2=CC(=O)CC[C@]2(C)[C@@]23O[C@@H]2C[C@@]2(C)[C@H](CC[C@@]24CCC(=O)O4)[C@@H]13`, the “activity change, negative = cytotoxic” value was 4.49%.
For the compound `O=C1c2cccc(O)c2C(=O)c2c(O)cc(CO)cc21`, the “activity change, negative = cytotoxic” value was -28.8%.
On the same count and under the same terms, with `CC1(C)O[C@@H]2C[C@H]3[C@@H]4CCC5=CC(=O)C=C[C@]5(C)[C@@H]4[C@@H](O)C[C@]3(C)[C@]2(C(=O)CO)O1` the figure was -7.08%.
As for `FC(F)(F)c1ccc(Nc2nc3ccc(Oc4ccnc(-c5ncc(C(F)(F)F)[nH]5)c4)cc3[nH]2)cc1`, the Potency was 14.8 µM (active).
With `Nc1ncn([C@@H]2O[C@H](CO)[C@@H](O)[C@@H]2O)c(=O)n1`, the Potency is 4.69 µM (active).
For the compound `CCCCCCCCCCCCc1ccc(S(=O)(=O)Nc2nncs2)cc1`, the “activity change, negative = cytotoxic” value was -19.9%.
With `Oc1cc2c(cc1O)C1c3ccc(O)c(O)c3OCC1(O)C2` (stereo not given), the “activity change, negative = cytotoxic” value was -2.28%.
Consider `O=C(NNC(=O)c1ccc(CNS(=O)(=O)c2ccc(F)c(Cl)c2)cc1)c1ccccc1`, for which the “activity change, negative = cytotoxic” value is -1.58%.
Turning to `CN(C)c1ccc2cc(C(=O)N[C@@H](CCCN=C(N)CCl)C(=O)NCc3ccccc3)ccc2c1`, the Potency was 0.469 µM (active).
As to `CC(=O)N[C@H]1[C@@H]([C@H](O)[C@H](O)CO)OC(C(=O)O)=C[C@@H]1N=C(N)N`, the “activity change, negative = cytotoxic” value is -10.9%.
Take `CC1(C)CC(O)CC(C)(C)N1[O]`: the “activity change, negative = cytotoxic” value was 3.07%.
Consider `COc1ccc(S(=O)(=O)Nc2cc(-c3c(O)ccc4ccccc34)c(O)c3ccccc23)cc1`, for which the Potency is 7.43 µM (active).
Consider `C[C@@H]1[C@H](C)CC[C@]2(C(=O)O)CC[C@]3(C)C(=CC[C@@H]4[C@@]5(C)C[C@@H](O)[C@H](O)[C@@](C)(CO)[C@H]5CC[C@]43C)[C@@H]12`, for which the “activity change, negative = cytotoxic” value was 9.91%.
As for `CCOC(=O)[C@H](CCc1ccccc1)N[C@@H](C)C(=O)N1[C@@H](C(=O)O)C[C@H]2CCC[C@@H]21`, the Potency is 9.35 µM (active).
In the case of `COc1cccc2c1C(=O)c1c(O)c3c(c(O)c1C2=O)C[C@@](O)(C(C)=O)C[C@H]3O[C@H]1C[C@H](N)[C@H](O)[C@H](C)O1`, the Potency is 0.0469 µM (active).
Consider `NC1=N[C@H]2[C@H](CS[C@H]2CCCCC(=O)O)N1`, for which the “activity change, negative = cytotoxic” value was -6.11% [at 16.1 µM].
`C=CC1=C(C(=O)O)N2C(=O)[C@@H](NC(=O)C(=NO)c3csc(N)n3)[C@H]2SC1`: the “activity change, negative = cytotoxic” value is -2.02%.
For the compound `COc1cc2c(Nc3ccc(Cl)c(Cl)c3F)ncnc2cc1OCC1C[C@@H]2CN(C)C[C@H]2C1`, the Potency is 0.935 µM (active).
